# Test results taken from the supplement of paper PMC11150407.
# Counter-ions that a name gives are not always drawn. Among all 2,100 compounds or so, about 180 (8.6%) showed an effect of 50% or more. For the sample, strong results were picked, then their nearest neighbours and some compounds at random.
# Tested on: MOLM1 and UCSD/AML1 (averaged)
# Assay: cell viability relative to DMSO control (POC); higher = less growth inhibition
# Details: 1 µM; 72 h
# Protocol: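 Primary viability screen in the 3q26 EVI1-high AML cell lines MOLM1 and UCSD/AML1 (1.5e3 cells/well, 384-well), compounds at 1 uM for 72 h. ATP CellTiter-Glo read-out given as percent of viable cells over DMSO control (POC), averaged over duplicates. DMSO was the negative control and 5 uM etoposide the positive control. This mapping covers the MicroSource Spectrum and Selleck anticancer libraries (drug names).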
row,Structure (SMILES),cell viability [%]
1,CC(C)C[C@@H]1NC(=O)[C@H](CCCN)NC(=O)[C@H](C(C)C)NC(=O)[C@H](Cc2ccc(O)cc2)N[C@@H](CCC(=O)O)C(=O)N[C@@H](CC(N)=O)C(=O)[C@@H](Cc2ccccc2)NC(=O)[C@H](Cc2ccccc2)NC(=O)[C@@H]2CCCN2C(=O)[C@@H](Cc2ccccc2)NC1=O,13
2,CC[C@H](C)[C@H](N)C1=N[C@H](C(=O)N[C@@H](CC(C)C)C(=O)N[C@H](CCC(=O)O)C(=O)N[C@H](C(=O)N[C@H]2CCCCNC(=O)[C@H](CC(N)=O)NC(=O)[C@@H](CC(=O)O)NC(=O)[C@H](Cc3cnc[nH]3)NC(=O)[C@@H](Cc3ccccc3)NC(=O)[C@H]([C@@H](C)CC)NC(=O)[C@@H](CCCN)NC2=O)[C@@H](C)CC)CS1,94.8
3,CC1=C(CCC(=O)O)c2cc3[nH]c(cc4nc(cc5[nH]c(cc1n2)c(C)c5C(C)O)C(C)=C4C(C)O)c(C)c3CCC(=O)O (stereo unspecified),107
4,COc1cc(O)c2c(c1)C(=O)c1cc(C)cc(O)c1C2=O,94.9
5,O=C(/C=C/c1ccc(O)c(O)c1)O[C@H](Cc1ccc(O)c(O)c1)C(=O)O,104
6,Cc1ccc(-n2nc(C(C)(C)C)cc2NC(=O)Nc2ccc(OCCN3CCOCC3)c3ccccc23)cc1 [BIRB 796 (Doramapimod)],85.1
7,CNC(=O)c1cc(Oc2ccc(NC(=O)Nc3ccc(Cl)c(C(F)(F)F)c3)cc2)ccn1 [Sorafenib (Nexavar)],59.7
8,CNC(=O)c1cc(Oc2ccc(NC(=O)Nc3cc(C(C)(C)C)nn3-c3ccc4ncccc4c3)c(F)c2)ccn1 [DCC-2036 (Rebastinib)],24.6
9,CNC(=O)c1cc(Oc2ccc(NC(=O)Nc3ccc(Cl)c(C(F)(F)F)c3)c(F)c2)ccn1 [Regorafenib (BAY 73-4506)],28.9
10,Cc1cc(OC(=O)c2c(C)cc(O)cc2O)cc(O)c1C(=O)O,103
11,Nc1ccccc1C(=O)CC(N)C(=O)O (stereo unspecified),98.1
12,CC(C)=CCC[C@@H](C)[C@@H]1CC[C@]2(C)C3=C(CC[C@@]12C)[C@@]1(C)CC[C@H](O)C(C)(C)[C@@H]1CC3,97.6
13,COc1cc(OC)c2ccc(=O)oc2c1,99.1
14,COc1cc(OC)c2c(c1Cl)O[C@@]1(C(=O)CC(=O)C[C@H]1C)C2=O,102
15,Cc1ccc(C(=O)Nc2ccc(CN3CCN(C)CC3)c(C(F)(F)F)c2)cc1C#Cc1cnc2cccnn12,4.31
16,CS(=O)(=O)N1CCN(Cc2cc3nc(-c4cccc5[nH]ncc45)nc(N4CCOCC4)c3s2)CC1 [Pictilisib (GDC-0941)],51.1
17,CC1(C)C(=O)C=C[C@]2(C)[C@H]3CC[C@@]4(C)[C@H](c5ccoc5)OC(=O)[C@H]5O[C@]54[C@]3(C)C(=O)C[C@@H]12,84.7
18,COc1ccc2c(c1)O[C@H]1c3ccc(OC)cc3OC[C@@H]21,105
19,Cc1cc2c(F)c(Oc3ncnn4cc(OC[C@@H](C)O)c(C)c34)ccc2[nH]1,89.6
20,Oc1cc(O)c2c(c1)O[C@H](c1ccc(O)c(O)c1)[C@H](O)C2,96.7
21,O=C(Nc1cccnc1)N1CCC(Cc2cccc(Oc3ccc(C(F)(F)F)cn3)c2)CC1,56.7

row,Structure (SMILES),cell viability [%]
1,O=C(/C=C/c1cccnc1)NCCCCC1CCN(C(=O)c2ccccc2)CC1,12
2,O=C(O)c1cccnc1,95
3,COc1c(O)cc(O)cc1O,98.8
4,O=C(O)CC[C@H]1CC[C@@](c2cc(F)ccc2F)(S(=O)(=O)c2ccc(Cl)cc2)CC1,71
5,Cc1cccc2c3c(ccc12)C1=C(C(=O)C3=O)[C@@H](C)CO1,98.4
6,CN(C)CC[C@H](CSc1ccccc1)Nc1ccc(S(=O)(=O)NC(=O)c2ccc(N3CCN(Cc4ccccc4-c4ccc(Cl)cc4)CC3)cc2)cc1[N+](=O)[O-],32.3
7,CC1(C)CCC(c2ccc(Cl)cc2)=C(CN2CCN(c3ccc(C(=O)NS(=O)(=O)c4ccc(N[C@H](CCN5CCOCC5)CSc5ccccc5)c(S(=O)(=O)C(F)(F)F)c4)cc3)CC2)C1 [ABT-263 (Navitoclax)],6.23
8,NC1(C(=O)O)CCC1,102
9,OC[C@H]1O[C@@](CO)(O[C@H]2O[C@H](CO)[C@@H](O)[C@H](O)[C@H]2O)[C@@H](O[C@H]2O[C@H](CO)[C@@H](O)[C@H](O)[C@H]2O)[C@@H]1O,103
10,CC(C)=CCc1c(O)cc2occ(-c3ccc4c(c3)OCO4)c(=O)c2c1O,100
11,C[C@@H]1CC[C@H]2[C@](C)(CO)[C@@H](O)CC[C@]2(C)[C@@]12CC[C@@](CO)(CCO)O2,89.3
12,C[C@@H]1O[C@@H](O[C@H]2[C@H](Oc3cc(O)c4c(=O)cc(-c5ccc(O)cc5)oc4c3)O[C@H](CO)[C@@H](O)[C@@H]2O)[C@H](O)[C@H](O)[C@H]1O,110
13,Sc1nc2ccccc2s1,115
14,C=CC(C)(O)CCC1C(=C)CC(O)C2C(C)(C)CCCC12C (stereo unspecified),105
15,CC[C@]1(O)C[C@@H]2CN(CCc3c([nH]c4ccccc34)[C@@](C(=O)OC)(c3cc4c(cc3OC)N(C)[C@H]3[C@@](O)(C(=O)OC)[C@H](OC(C)=O)[C@]5(CC)C=CCN6CC[C@]43[C@@H]65)C2)C1 [Vinblastine],8.43
16,CC[C@]1(O)C[C@@H]2CN(CCc3c([nH]c4ccccc34)[C@@](C(=O)OC)(c3cc4c(cc3OC)N(C)[C@H]3[C@@](O)(C(=O)OC)[C@H](OC(C)=O)[C@]5(CC)C=CCN6CC[C@]43[C@@H]65)C2)C1,7.14
17,CC[C@]1(O)C[C@H]2CN(CCc3c([nH]c4ccccc34)[C@@](C(=O)OC)(c3cc4c(cc3OC)N(C=O)[C@H]3[C@@](O)(C(=O)OC)[C@H](OC(C)=O)[C@]5(CC)C=CCN6CC[C@]43[C@@H]65)C2)C1 [Vincristine Sulfate],7.83
18,CC[C@]1(O)C[C@H]2CN(CCc3c([nH]c4ccccc34)[C@@](C(=O)OC)(c3cc4c(cc3OC)N(C=O)[C@H]3[C@@](O)(C(=O)OC)[C@H](OC(C)=O)[C@]5(CC)C=CCN6CC[C@]43[C@@H]65)C2)C1,11.3
19,COc1ccc2c(=O)c(-c3ccc(O)cc3)coc2c1,84.7
20,CC(C)c1c(O)ccc2c1CC[C@H]1C(C)(C)CCC[C@]21C,90.4
